# How the values were obtained:
# Assay in all cases: PBM binding z-score (relative to random genomic background probes); higher = stronger binding; sequences stand for … in GC…GCGATTGACAGCGTAGAATGAAGG
# [1] = system: PPARg:RXRa DBDmut IVT, anti-RXR (DBD mutation: RXRa K156A/R161A, NR concentration 270 nM, RXRa partner concentration 90 nM)
# In short: (§1)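 Ligand-free nuclear receptor dimers were applied to custom Agilent 4×180K protein-binding microarrays whose double-stranded probes carried direct-repeat seeds, single-nucleotide variants, half-site ablations and random human genomic background sequences in 34-nt variable regions. Incubation lasted 1 h. Binding z-scores were computed against the random background probes from regression-normalized fluorescence.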
# [2] = system: PPARg:RXRa IVT, anti-PPARg (NR concentration 270 nM, RXRa partner concentration 90 nM)
# In short: as §1
# [3] = system: PPARg DBDmut:RXRa IVT, anti-PPARg (DBD mutation: PPARg1 K132A/R137A, NR concentration 270 nM, RXRa partner concentration 90 nM)
# In short: as §1
# [4] = system: PPARg DBDmut IVT, anti-PPARg (DBD mutation: PPARg1 K132A/R137A, NR concentration 270 nM)
# In short: as §1
# [5] = system: PPARg homodimer (NR concentration 180 nM)
# In short: as §1
# [6] = system: PXR:RXRa (NR concentration 270 nM, RXRa partner concentration 90 nM)
# In short: as §1
# [7] = system: PXR homodimer (NR concentration 270 nM)
# In short: as §1
# [8] = system: RARa:RXR (NR concentration 270 nM, RXRa partner concentration 90 nM)
# In short: as §1
# [9] = system: RARa homodimer (NR concentration 270 nM)
# In short: as §1
# [10] = system: RARb:RXRa (NR concentration 270 nM, RXRa partner concentration 90 nM)
# In short: as §1
# [11] = system: RARb homodimer (NR concentration 270 nM)
# In short: as §1
# [12] = system: RARg:RXRa (NR concentration 270 nM, RXRa partner concentration 90 nM)
# In short: as §1
# [13] = system: RARg homodimer (NR concentration 270 nM)
# In short: as §1
# [14] = system: RXRa DBDmut IVT, anti-RXR (DBD mutation: RXRa K156A/R161A, NR concentration 90 nM)
# In short: as §1
# [15] = system: RXRa homodimer (NR concentration 180 nM)
# In short: as §1
# [16] = system: THRa:RXRa (NR concentration 90 nM, RXRa partner concentration 90 nM)
# In short: as §1
# [17] = system: THRa homodimer (NR concentration 90 nM)
# In short: as §1
# [18] = system: VDR homodimer (NR concentration 270 nM)
# In short: as §1
Sequence,PBM binding z-score [1],PBM binding z-score [2],PBM binding z-score [3],PBM binding z-score [4],PBM binding z-score [5],PBM binding z-score [6],PBM binding z-score [7],PBM binding z-score [8],PBM binding z-score [9],PBM binding z-score [10],PBM binding z-score [11],PBM binding z-score [12],PBM binding z-score [13],PBM binding z-score [14],PBM binding z-score [15],PBM binding z-score [16],PBM binding z-score [17],PBM binding z-score [18]
CCTAGCAGGCCAATCTGGGTCACTAAAGGCTTGA,4,4.94,-0.0852,-0.774,0.49,0.325,-0.597,1.13,-0.281,1.23,2.01,0.915,1.17,0.23,0.402,3.4,0.446,0.000244
ATCTAAAGGTCGTGAGGTGAGTATACAGAAAGGC,1.12,2.89,1.3,1.74,2.21,3.4,0.645,4.46,1.13,4.15,3.14,4.55,4.01,2.22,5.37,3.44,1.84,1.7
ACTTACGGGTCAACGAGGTTATAGGACGCGTATA,3.03,4.18,1.47,0.791,2,5.08,2.36,5,1.18,4.41,3.83,5.63,5.28,2.24,6.33,4.32,1.19,3.27
ACTAGCAGGCCAAGGGTCACTAAAGATTAGTCCG,1.3,3.86,0.0188,-0.44,2,3,-0.139,3.97,0.15,3.42,3.83,4.08,3.84,0.469,4.13,2.31,0.0838,1.07
CGTCGAAGTTCAAGGTAACGTAACAGAAAGCAGC,-0.377,0.326,0.134,-0.191,0.722,2.28,0.897,1.5,-0.214,3.38,1.95,2.79,3.25,3.69,2.21,2.07,0.792,1.74
TCCAGTAGGTTAGTCGGGGCATTCAGCCAACATA,3.62,3.02,-0.197,-0.452,0.925,0.439,0.18,0.346,0.0406,0.79,0.924,0.125,0.158,1.18,0.345,1.19,0.383,0.673
CGAACTAGGTCATCCAGGACAGTCAATACATTGA,8.57,8.35,3.88,2.33,1.98,2.25,1.6,2.83,0.712,3.95,3.04,4.11,5.21,2.72,3.39,3.81,2.01,2.52
AGTCAAAGTCCATCTAGGTAACGTAAGATATGCT,0.353,2.15,1.24,0.675,-0.173,-0.246,0.131,0.0232,0.0654,1.37,0.564,0.538,1.09,1.23,-0.0358,1.14,0.0644,0.572
TCATATAGGTAAAAGGTGAAAGTCGGTGTGGTAA,5.72,5.59,2.1,0.745,2.06,2.17,0.508,3.73,2.49,2.22,2.06,2.24,1.17,1.87,2.96,1.77,0.633,0.737
CGTCCAAGGTCTGCAGGTCAGTGAAAGCGACGTG,0.404,0.652,-0.578,-0.887,0.2,0.243,-0.548,0.466,-0.728,2.16,2.06,1.26,1.8,0.0779,0.794,1.12,-0.0329,-0.462
CCGACTGGGGCAACGTTACCATAACGCACAGCCA,4.02,3.62,-0.725,-0.25,-0.224,-0.885,-0.271,-0.695,-0.177,0.224,-0.0419,0.137,0.521,-0.207,-0.126,-0.262,-0.261,-0.403
GCGACCGGGGCAAAGCAGGTTACCATAAGGTTGG,1.27,1.24,-1.18,-1.17,0.243,0.857,-0.433,1.31,-0.661,1.65,1.47,1.97,1.54,-0.485,0.949,3.71,-0.0146,-0.132
CCTATTGGGCCAAAAAGGTCATTGATGCCGATAA,1.89,2.64,0.177,-0.558,2.26,4.74,2.45,4.98,1.26,3.79,4.34,4.44,4.07,0.773,4.53,3.25,0.389,2.18
GGAACGAGGGCACGTTGATAGCAGAGTTTGATGG,4.33,3.73,0.361,-0.223,-0.0757,0.508,-0.125,0.282,-0.225,2.37,1.27,1.53,2,2,0.885,1.41,0.0368,1.03
TCTTGTAGATCAAGCACGTTAAGAAAGCCTGAGT,1.73,0.108,0.449,0.566,0.56,0.445,-0.148,0.501,-0.338,-0.035,-0.605,-0.0676,-0.183,0.721,0.234,-0.341,-0.599,-0.125
